Over roughly 33,000 sequences, “E-score (-0.5 to 0.5)” has its median near -0.015; the highest 2% begin near 0.3. The entries come from a sample that favours the highest values as a whole.
Molecular target: T1, Abf1 (UniProt P14164)
T1 sequence: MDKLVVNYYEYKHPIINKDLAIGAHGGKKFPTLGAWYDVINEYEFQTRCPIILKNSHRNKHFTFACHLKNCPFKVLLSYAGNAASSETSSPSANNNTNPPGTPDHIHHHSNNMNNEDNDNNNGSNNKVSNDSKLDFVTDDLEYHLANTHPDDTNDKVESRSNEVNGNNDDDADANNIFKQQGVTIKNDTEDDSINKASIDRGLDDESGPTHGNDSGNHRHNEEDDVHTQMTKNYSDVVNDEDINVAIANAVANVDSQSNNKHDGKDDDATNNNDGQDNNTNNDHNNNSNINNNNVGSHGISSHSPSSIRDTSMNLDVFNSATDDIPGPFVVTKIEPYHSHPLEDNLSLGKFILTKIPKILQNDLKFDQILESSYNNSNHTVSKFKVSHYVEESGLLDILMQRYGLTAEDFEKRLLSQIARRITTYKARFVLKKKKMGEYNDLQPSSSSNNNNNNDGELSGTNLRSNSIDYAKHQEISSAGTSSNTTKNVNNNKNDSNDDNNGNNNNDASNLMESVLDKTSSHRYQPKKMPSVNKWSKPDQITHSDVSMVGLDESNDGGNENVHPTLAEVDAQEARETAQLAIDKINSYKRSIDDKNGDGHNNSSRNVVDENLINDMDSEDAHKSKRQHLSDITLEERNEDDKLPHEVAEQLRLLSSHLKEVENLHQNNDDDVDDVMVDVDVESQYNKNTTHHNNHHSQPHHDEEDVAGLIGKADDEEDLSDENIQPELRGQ
Experiment: PBM E-score (8-mer binding enrichment) (E-score (-0.5 to 0.5)); higher = stronger / more preferred TF binding
Details: protein concentration: 200 nM; construct: GST-full length
Description: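 Universal 'all 10-mer' protein binding microarrays (Agilent AMADID 015681) probed with GST-tagged S. cerevisiae TFs (full-length or DBD) made by in vitro transcription/translation (PURExpress), about 100-200 nM. Bound TF was detected with fluorescent anti-GST. Each ungapped 8-mer (which stands for itself and its reverse complement) is scored by the PBM enrichment score (E-score), a modified Wilcoxon-Mann-Whitney statistic from -0.5 to +0.5, computed with the Universal PBM Analysis Suite. Scale: above 0.35 generally sequence-specific binding.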

Sequence | PBM E-score
CGTCGTGA | 0.351
AGATATCT | 0.158
CGACAAAC | 0.167
AATCTGCA | -0.185
TCATGTCA | 0.332
AGGCGGTC | -0.166
AATCATAT | 0.191
AAATTCGG | 0.0545
GATTGGTA | 0.109
AAAGTGGC | -0.118
ATTAGTGG | 0.1
CTTTTAGA | -0.028
CGGACGAA | 0.35
ATGCATAC | 0.0289
GCATGTCA | 0.225
CGGGCGGA | -0.157
AAACCTGC | -0.168
GTCACGAA | 0.402
GCGAATGA | 0.173
ATGATGCG | 0.104
CTGACATC | -0.0102
CTATGGGA | -0.0561
ACCTTTAC | -0.0849
AATGATCC | 0.0166
GTTCGTGA | 0.254

Sequence | PBM E-score
GAAATGAC | 0.312
ACTCCTGC | -0.173
GAATCGTC | 0.239
ATGGACTC | -0.134
ACGATAAC | 0.224
AAGTGGTC | -0.131
AATCTCTC | 0.0576
AGGTCACT | 0.304
CTGCCGAC | -0.121
ACTGATGA | 0.19
ATGTGAAG | 0.164
GGTGATAC | 0.186
AATTTCAT | 0.134
CACGGCGC | 0.139
ATGACATG | 0.358
CCGACAGA | -0.00185
AATCACTC | 0.224
AACACTGC | -0.155
CCCGACGA | 0.196
CCGTTTAA | 0.266
ACCGGACC | -0.113
CGTACACG | 0.245
GGACAAAA | -0.0523
GAACGAGA | 0.0551
GTACGATA | 0.259

Sequence | PBM E-score
CATTGTGC | -0.115
ACATCGTG | 0.185
ATAAATTA | 0.362
ACTCTATA | 0.145
ATCACTCC | 0.345
ACGAACGG | 0.312
ACGTATGC | 0.014
GATGTCAA | -0.0282
ACGATATC | 0.321
CCGCCATA | -0.072
TATTTCGA | 0.272
ATATCGGG | 0.018
ACGTACAT | 0.244
CCTGGCGA | -0.127
CTGACTCC | -0.131
AGCTACCG | -0.0848
GATCACCC | 0.261
GCGAAGAA | 0.148
ATTTAAAT | 0.189
AGTTTATC | 0.173
TACGTTAA | 0.132
AGGGAAGC | -0.197
AGCCGTTC | -0.0626
ACGAACAA | 0.331
CCGTCATC | 0.128

Sequence | PBM E-score
ACGTCGTA | 0.228
ATGCCACC | -0.148
AAGTGATA | 0.39
ATCACTGG | 0.332
CGAACCAA | 0.0494
GCTTTTTA | 0.0686
CATCAGAC | -0.02
CTCATCAC | 0.217
CGACGTAC | 0.322
AAGTCACT | 0.304
AGCACGAA | 0.217
TCGAAAAA | 0.157
ACACGATA | 0.295
TGACGTCA | 0.314
CCTCACTC | 0.0309
GAATGGAC | 0.0322
AGAAGTGA | 0.243
GGATCACC | 0.247
CGTGCACA | 0.196
AGTCATGA | 0.149
ATCATGTC | 0.356
ACGTTTAA | 0.245
TATTATAA | 0.121
AATCGCGA | 0.176
GCTGATCA | 0.139

Sequence | PBM E-score
ACTGCGAT | -0.0827
AATATCAG | 0.119
ACGAACGC | 0.214
CCCCATGA | -0.167
TAGTGAAA | -0.0802
AGTACGAA | 0.368
ATCACTAA | 0.359
ACAGTTTA | -0.0111
CGTATATA | 0.357
AGAAACGC | -0.132
CGGATATA | 0.185
AAGAAAAA | -0.0775
AACGACAC | 0.238
AGACGGCG | 0.306
ATGAACCC | -0.0465
ATAGGCTC | -0.0801
ACGACCTG | 0.0542
CGTGTGGC | 0.0664
TCATACGA | 0.328
TCAAACAA | -0.127
CACACGAC | 0.295
AAGACATA | 0.103
AGGGTGAA | -0.209
AGACGTTG | 0.109
ACGAAAGC | 0.356

Sequence | PBM E-score
ACAGTTGA | -0.00384
TGAGAGCA | -0.0853
GATGACAA | 0.369
CACGAGTC | 0.0257
GAGTGTCC | -0.0553
CGATGACG | 0.136
GGAGCCCC | -0.293
CAGAGTTC | -0.228
ACGATCGG | 0.168
AACGACGA | 0.346
GACTGTGC | 0.0177
CTGATCAC | 0.294
TCGTTCAA | 0.357
CTAATGCC | -0.208
GGTATTTA | 0.0301
ATGACATA | 0.401
AGGTGACC | 0.14
CTTCTATC | 0.0251
GAGTGAAA | -0.117
TTCGGAAA | -0.148
ACGAAGTC | 0.152
GCGATAAC | 0.158
AGGGTAAT | 0.0413
ATCACTTC | 0.376
GGTGACGA | 0.276

Sequence | PBM E-score
GTTTATCA | 0.304
CTGATGTA | -0.129
AGGCTTAT | -0.0827
CGGGCGCC | -0.053
CAGTAATG | -0.0287
GTCACGAC | 0.261
CCTTGGTC | -0.302
AGTATTGA | 0.0838
CAATATCA | 0.283
CCGTATGC | 0.0398
AGATGATC | 0.176
CACGATCA | 0.272
TCATAGAA | 0.121
AATAGTAC | 0.132
GCCTTACC | -0.255
CGTACTAC | 0.274
GTCACTTA | 0.355
GCGTGATA | 0.353
AGGACCCC | -0.0335
AATCGTAA | 0.145
ATCGTTCC | 0.068
TGCAACCA | -0.0685

Reference: the supplement of paper PMC3334620
